Drawing on PubChem BioAssay (NCATS), this text covers outcome and Potency for four compounds.

Inconclusive results are not listed. The source made the active and inactive calls. Unless noted, the call rests on the fitted dose curve; in most records, active means well fitted curve in the direction sought with a large enough effect; inconclusive means small, poorly fitted or top-dose-only effect, or another doubt; inactive means no such curve, though single readings can be large; an effect the other way counts as inactive or inconclusive.

For test [1], the target named is ATP-dependent 6-phosphofructokinase (Trypanosoma brucei brucei) (UniProt O15648). Put plainly: qHTS Assay to Find Inhibitors of T. brucei phosphofructokinase: hit validation (AID 492961).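 Further: luminescence reports ADP formed as PFK phosphorylates fructose-6-phosphate with ATP.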 The procedure, abridged:
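Compounds titrated; %activity normalized to 0x and 1x enzyme controls, curve-fitted. Readout: ADP-Glo luminescence after 45 min room-temperature reaction of 1.25 nM PFK, 0.1 mM ATP, 0.5 mM F6P, pH 8.0.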
(In qHTS, concentration-response curves come from the screen itself.)

For test [2], the target named is Ubiquitin carboxyl-terminal hydrolase 1 (Homo sapiens) (UniProt O94782). The test is described as follows: Inhibitors of USP1/UAF1: Pilot qHTS (AID 504865).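 Further: rhodamine fluorescence freed from ubiquitin-rhodamine substrate followed over time; top concentration of the series differs between compounds; nearly all actives have a fitted effect of over 35% in size.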 The gist of the method: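 Enzyme-free wells gave the negative control, while test wells held 1nM USP1/UAF1 preincubated with compound for 15 min at room temperature. Ub-Rho at 150nM final started the reaction, and fluorescence at 480/540 nm was recorded kinetically.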
Chain of Ubiquitin carboxyl-terminal hydrolase 1 (Homo sapiens) (O94782 whole entry, looked up): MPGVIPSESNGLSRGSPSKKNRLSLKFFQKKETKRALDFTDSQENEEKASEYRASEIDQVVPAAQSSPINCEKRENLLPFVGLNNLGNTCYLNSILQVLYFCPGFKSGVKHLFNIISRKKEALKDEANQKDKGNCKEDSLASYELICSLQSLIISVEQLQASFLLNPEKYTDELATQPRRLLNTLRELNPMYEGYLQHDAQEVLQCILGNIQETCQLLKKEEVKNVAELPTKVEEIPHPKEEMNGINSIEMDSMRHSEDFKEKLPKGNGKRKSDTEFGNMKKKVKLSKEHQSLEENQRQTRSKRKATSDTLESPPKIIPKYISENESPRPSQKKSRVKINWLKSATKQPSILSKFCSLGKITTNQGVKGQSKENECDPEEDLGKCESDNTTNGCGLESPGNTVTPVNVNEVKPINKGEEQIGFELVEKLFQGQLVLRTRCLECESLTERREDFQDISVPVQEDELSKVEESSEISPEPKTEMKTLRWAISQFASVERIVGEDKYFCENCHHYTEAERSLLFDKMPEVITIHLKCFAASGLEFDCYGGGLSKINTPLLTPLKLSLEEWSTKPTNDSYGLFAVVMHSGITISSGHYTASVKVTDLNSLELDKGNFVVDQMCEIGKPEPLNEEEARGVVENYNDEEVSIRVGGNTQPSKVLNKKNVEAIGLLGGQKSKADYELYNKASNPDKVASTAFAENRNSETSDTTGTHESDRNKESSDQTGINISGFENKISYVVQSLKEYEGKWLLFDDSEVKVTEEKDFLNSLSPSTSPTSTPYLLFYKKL

A short description of test [3]: S16 Schwann cell viability assay (CellTiter-Glo assay) (AID 624031).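 Further: native untransfected S16 rat Schwann cells; cellular ATP luminescence as a viability measure; nearly all actives have a fitted effect of over 70% in size.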 The gist of the method:
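Rat S16 Schwann cells without reporter constructs received compound or DMSO for 24 h at 37 °C under 5% CO2. Cellular ATP was then quantified by CellTiter-Glo luminescence, with vehicle wells defined as 0% activity and cell-free wells as reference.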
A general note: Cellular ATP, detected with luciferase, serves as a proxy for viable cell number.

The nature of test [4]: S16 Schwann cell PMP22 intronic element firefly luciferase assay (AID 624032). Further: nearly all actives have a fitted effect of over 30% in size. The gist of the method:
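Rat S16 Schwann cells stably carrying firefly luciferase driven by a PMP22 intronic element, in 10% FBS, treated 24 h at 37 C. ONE-Glo luminescence normalized to PTC124 control and DMSO (0%); curves classed by r2, magnitude and activity.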

Test [5] is described as follows: S16 Schwann cell PMP22 intronic element beta-lactamase assay (AID 624044; calls by dose curve; further: nearly all actives have a fitted effect of over 15% in size). The procedure, abridged: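 Beta-lactamase reporter under a PMP22 intronic regulatory element in stable S16 rat Schwann cells; 24 h compound exposure. 460 nm blue signal normalized between DMSO (0%) and potassium clavulanate, with 535 nm FRET tracking viability; curves classed by r2 and response.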

Another test relates to 7G8. Put plainly: qHTS profiling for inhibitors of Plasmodium falciparum proliferation (AID 504749). Further: nearly all actives have a fitted effect of over 60% in size. Further: potency means the concentration at half of the fitted maximal effect. As to conditions: P. falciparum in erythrocytes, SYBR Green DNA, 72 h; series mostly up to 28.7 µM. The procedure, abridged:
(§1)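 Each compound contacts P. falciparum-infected red blood cells for 72 h at 37 C; lysis buffer (Tris, EDTA, saponin, Triton X, SYBR Green I) is added and fluorescence measured next morning; values normalized to controls.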

For a further test, the system named is AA1029. Described as above. Conditions: P. falciparum in erythrocytes, SYBR Green DNA, 72 h; series mostly up to 28.7 µM. The gist of the method:
as §1

The test system of a further test is C2A. The test is described as above. Conditions: P. falciparum in erythrocytes, SYBR Green DNA, 72 h; series mostly up to 28.7 µM. The procedure, abridged: as §1
For another test, the system named is CP185. The description is as above. Conditions: P. falciparum in erythrocytes, SYBR Green DNA, 72 h; series mostly up to 28.7 µM. The gist of the method:
as §1

The test system of another test is CP201. Described as above. Conditions: P. falciparum in erythrocytes, SYBR Green DNA, 72 h; series mostly up to 28.7 µM. The procedure, abridged:
as §1

A further test has as its system CP211. The test is described as above. Conditions: P. falciparum in erythrocytes, SYBR Green DNA, 72 h; series mostly up to 28.7 µM. The gist of the method:
as §1

The next test relates to CP238. The description is as above. Conditions: P. falciparum in erythrocytes, SYBR Green DNA, 72 h; series mostly up to 28.7 µM. The procedure, abridged:
as §1

The next test deals with CP252. The test is described as above. Conditions: P. falciparum in erythrocytes, SYBR Green DNA, 72 h; series mostly up to 28.7 µM. The gist of the method: as §1
Another test has as its system CP262. The description is as above. As to conditions: P. falciparum in erythrocytes, SYBR Green DNA, 72 h; series mostly up to 28.7 µM. The gist of the method:
as §1

The subject of a further test is CP297. The test is described as above. Conditions: P. falciparum in erythrocytes, SYBR Green DNA, 72 h; series mostly up to 28.7 µM. The procedure, abridged:
as §1

Another test has as its system CP329. Described as above. As to conditions: P. falciparum in erythrocytes, SYBR Green DNA, 72 h; series mostly up to 28.7 µM. The procedure, abridged: as §1
The subject of another test is ICS. The description is as above. Conditions: P. falciparum in erythrocytes, SYBR Green DNA, 72 h; series mostly up to 28.7 µM. The procedure, abridged: as §1
A further test deals with P93_24. The test is described as above. Conditions: P. falciparum in erythrocytes, SYBR Green DNA, 72 h; series mostly up to 28.7 µM. The gist of the method:
as §1

In the next test the test system is TAB109. The description is as above. As to conditions: P. falciparum in erythrocytes, SYBR Green DNA, 72 h; series mostly up to 28.7 µM. The procedure, abridged: as §1
For the next test, the system named is DFO2036. The test is described as above. Conditions: P. falciparum in erythrocytes, SYBR Green DNA, 72 h; series mostly up to 28.7 µM. The procedure, abridged: as §1

Chain of ATP-dependent 6-phosphofructokinase (Trypanosoma brucei brucei) (O15648 whole entry, looked up): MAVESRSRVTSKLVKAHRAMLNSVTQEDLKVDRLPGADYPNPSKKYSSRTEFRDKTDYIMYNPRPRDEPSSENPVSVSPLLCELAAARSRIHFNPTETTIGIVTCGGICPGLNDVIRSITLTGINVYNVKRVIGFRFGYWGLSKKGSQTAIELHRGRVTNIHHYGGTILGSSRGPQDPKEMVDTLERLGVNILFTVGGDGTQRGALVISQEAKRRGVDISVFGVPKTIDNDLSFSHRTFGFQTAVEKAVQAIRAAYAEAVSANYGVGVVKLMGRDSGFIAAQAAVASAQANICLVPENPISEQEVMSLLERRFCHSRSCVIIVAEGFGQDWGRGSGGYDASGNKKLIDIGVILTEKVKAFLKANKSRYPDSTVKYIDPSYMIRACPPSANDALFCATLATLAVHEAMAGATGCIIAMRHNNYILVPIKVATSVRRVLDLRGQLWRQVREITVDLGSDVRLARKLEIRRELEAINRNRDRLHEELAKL

For `O=C(O)[C@@H](O)[C@@H](O)[C@H](O)[C@H](O)CO`, the result in test [1] and in [5] was inactive. Besides, the Potency entry (in test [2]; in test [3]; in test [4]; in the test with AA1029; with C2A; with CP185) was “inactive” each time. In addition, the Potency result in the test on CP201, in the test with CP211, in the test on CP238, in the test on CP252, in the test with CP262 and in the test on CP297 was “inactive” throughout. Also, the Potency result in the test with CP329 is “inactive”. In addition, the Potency was 2 µM (active) in the test with 7G8, 2.24 µM (active) with ICS, 10 µM (active) with P93_24 and 10 µM (active) with TAB109.
Consider `C[C@]12CC[C@H]3c4ccc(O)cc4CC[C@@H]3[C@H]1CC[C@@H]2OP(=O)(O)O`, for which the compound was called inactive in test [1]. Also, the Potency entry (in [2]; in test [3]; in [4]; in the test on 7G8; with AA1029; with C2A) was “inactive” each time. The Potency result in the test on CP185, in the test with CP201, with CP211, in the test on CP238, in the test with CP252 and in the test on CP262 was “inactive” throughout. In addition, the Potency result in the test on CP297, in the test with CP329, with DFO2036, with ICS, with P93_24 and in the test on TAB109 was “inactive” in each case.
With `N[C@@H](Cc1ccccc1)C(=O)O`, the compound was classed as inactive in test [1] and in [5]. Besides, the Potency entry (in [2]; in test [3]; in test [4]; in the test on 7G8; with AA1029; in the test with C2A) was “inactive” in each case. The Potency entry in the test on CP185, in the test on CP201, with CP211, in the test with CP238, in the test on CP252 and in the test on CP262 was “inactive” each time. Further, the Potency result with CP297, in the test with CP329, in the test on DFO2036, with ICS, in the test on P93_24 and in the test on TAB109 was “inactive” each time.
On to `CN(C)[C@H]1C(=O)C(C(=O)NCN2CCCC2)=C(O)[C@]2(O)C(=O)C3=C(O)c4c(O)cccc4[C@](C)(O)[C@H]3C[C@H]12`, for which the Potency result (in [3]; in test [4]; with 7G8; in the test on AA1029; in the test with C2A; with CP185) was “inactive” throughout. The Potency entry with CP201, in the test on CP211, with CP238, in the test on CP252, in the test on CP262 and with CP297 was “inactive” each time. Besides, the Potency result in the test on CP329, in the test on DFO2036, with ICS, with P93_24 and in the test with TAB109 was “inactive” in each case. Also, the compound was called inactive in [5].
